PubChem BioAssay (NCI)
Compounds without any hit were thinned out: in the full panel of roughly 79,000, 15% have a hit. Values without a mark were called inactive. Activity calls are given as the source filed them. Rule as the data show it: active = growth inhibition above about 70%; inactive = the rest.

Assay: NCI Yeast Anticancer Drug Screen. Data for the CLN2oe strain (AID 163);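 also: 0% = growth of vehicle-only control cultures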
Conditions: S. cerevisiae CLN2oe strain, stronger effect = higher value
Method: Growth inhibition of yeast strains with defined genetic alterations is measured as a screen for potential anti-cancer activity. Selected strains with alterations in DNA damage repair or cell cycle control were exposed to compounds and growth inhibition was measured relative to vehicle treated controls. The strain used in this assay is CLN2oe

| SMILES | growth inhibition (at 1.2 µM) [%] | growth inhibition (at 3.7 µM) [%] | growth inhibition (at 11.0 µM) | growth inhibition (at 33.0 µM) | growth inhibition (at 100.0 µM) |
| --- | --- | --- | --- | --- | --- |
| O=C(O)c1cc2c(cc1S(=O)(=O)O)C1C(C3C2C2(Cl)C(Cl)=C(Cl)C3(Cl)C2(Cl)Cl)C2(Cl)C(Cl)=C(Cl)C1(Cl)C2(Cl)Cl (stereo not given) | -4 | -5 | -11% | 51% | 88% (active) |
| Cc1ccc(C)c(C(=N)c2ccccc2Cc2ccccc2)c1 | -3 | 6 | 47% | 95% (active) | 98% (active) |
| N#CCCC1C(C#N)C2(Cl)CC1(Cl)C(Cl)=C2Cl (stereo not given) | -28 | -9 | -6% | 38% | 96% (active) |
| CC1=CN2C(c3ccccc3)=NON(c3ccc(C)cn3)C2C=C1 (stereo not given) | 2 | -2 | -4% | -2% | -7% |
| CCCCCCCCCCCCCCCCCCN(C)C(COC)COP(=O)([O-])OCC[N+](C)(C)C (stereo not given) | -39 | -44 | 97% (active) | 98% (active) | 98% (active) |
| Cc1cccc2c(Cl)c3cccc(C)c3nc12 | -5 | -5 | -7% | -7% | -3% |
| CCCCCc1c(CCCC)c(=O)[nH]c2cc(CNCC(OC)OC)ccc12 | 0 | 11 | 63% | 98% (active) | 94% (active) |
| CCN(CC)CC(=O)c1ccc2cc(Cl)c3ccccc3c2c1 | 8 | 11 | 99% (active) | 98% (active) | 99% (active) |
